Consider 42 compounds from the supplement of paper PMC7858590.

± gives the standard deviation of the averaged measurements. Over roughly 3,800 compounds, “cell shape (eccentricity) Z-score vs DMSO control” has its median near 1.1; the lowest 2% begin near -4.7. The entries come from a sample that favours the lowest values as a whole.

The assay deals with human monocyte-derived macrophages (M0). The experiment in a line: cell shape (eccentricity) Z-score vs DMSO control; higher = more elongated, M2-like morphology. The conditions noted are these: 20 µM; 24 h; macrophage state: M0 (M-CSF). Here is the method: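 Primary human monocyte-derived macrophages (M-CSF differentiated, pooled from 4 donors, 5000 cells/well in 384-well plates) were treated with each compound at 20 uM for 24 h, then fixed and stained with phalloidin/DAPI and imaged on an Opera Phenix (6 fields, about 1000 cells/well). Cell eccentricity was measured with CellProfiler, and a Z-score (t-test) was computed against 4 DMSO control wells in the same row. Negative values mean round (M1-like) cells and positive values mean elongated (M2-like) cells; the paper's hit cutoffs are Z <= -4 (M1) and Z >= 6 (M2). Scale: negative = round, M1-like.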
On to `CC1CC(=O)C2C(O)(C1)CC(O)C13OC21C(=O)c1cccc(O)c1C3O` (configuration not stated), for which the “cell shape (Z-score)” value was determined as 3.39 ± 2.6.

As for `CC(C)c1ccc(Cn2ccc3c4c(N)nc(NC5CC5)nc4ccc32)cc1`, the “cell shape (Z-score)” value is -4.69.

Consider `C[C@@H]1O[C@@H](O[C@@H]2[C@@H](O)[C@H](O[C@@H]3[C@@H](O)[C@@H](O)[C@H](O[C@H]4[C@H](OC(=O)[C@]56CCC(C)(C)C[C@H]5C5=CCC7[C@@]8(C)C[C@H](O)[C@H](O[C@@H]9O[C@H](C(=O)O)[C@@H](O)[C@H](O)[C@H]9O)[C@@](C)(CO)C8[C@H](O)C[C@@]7(C)[C@]5(C)C[C@H]6O)O[C@@H](CO)[C@@H]4O)O[C@H]3C)OC[C@H]2O)[C@H](O)[C@H](O)[C@H]1O` (some centres not stated), for which the “cell shape (Z-score)” value was -6.05.

For `COc1c(OC)c(O)c2c(=O)c(O)c(-c3ccccc3)oc2c1OC`, the “cell shape (Z-score)” value turned out to be 4.23.

Turning to `CCCCCCCCc1ccc(CCC(N)(CO)CO)cc1`, the “cell shape (Z-score)” value was -5.98 ± 2.9.

As to `O=C(O)CCCc1ccccc1`, the “cell shape (Z-score)” value was 0.59.

With `CC#CCOC(=O)c1c(C)nc2sc3c(c2c1N)CCC(O)C3` (configuration not stated), the “cell shape (Z-score)” value was -0.105.

On to `CC(=O)OCC(Cc1ccccc1)NC(=O)C(Cc1ccccc1)NC(=O)c1ccccc1` (configuration not stated), for which the “cell shape (Z-score)” value was found to be 0.368.

On to `COC1CC(O[C@H]2CC[C@]3(C)C4CC[C@@]5(C)C(=O)[C@]4(CC[C@@H]3C2)CC[C@@H]5C2=CC(=O)OC2)OC(C)C1OC1OC(COC2OC(CO)C(O)C(O)C2O)C(O)C(O)C1O` (some centres not stated), for which the “cell shape (Z-score)” value was 0.241.

With `Nc1ncnc2c1c(-c1cccc(OCc3ccccc3)c1)cn2[C@H]1C[C@H](CN2CCCC2)C1`, the “cell shape (Z-score)” value came out at 6.27.

Take `C=C1CCC[C@]2(C)CC[C@@](O)(C(=C)C(=O)O)C[C@@H]12`: the “cell shape (Z-score)” value is -0.504.

Regarding `CC(=O)NC(C(=O)O[C@H]1CCC(C)(C)[C@@H]2CC=C3C(=O)OCC3(O)[C@@]12C)C(C)C` (some centres not stated), the “cell shape (Z-score)” value stood at 0.522 ± 0.68.

With `CC1=C(CO)C(=O)OC([C@@H](C)[C@H]2CCC3C4CC=C5C[C@@H](O[C@@H]6O[C@H](CO)[C@@H](O)[C@H](O)[C@H]6O)C[C@H](O)[C@]5(C)C4CC[C@@]32C)C1` (some centres not stated), the “cell shape (Z-score)” value was 1.5.

Consider `O=C(O)Cc1nn(Cc2nc3cc(C(F)(F)F)ccc3s2)c(=O)c2ccccc12`, for which the “cell shape (Z-score)” value stood at 1.57.

Turning to `CC(C)n1cnc2c(NCc3ccccc3O)nc(NCCCO)nc21`, the “cell shape (Z-score)” value stood at 3.13.

Take `CC(=O)O[C@@H]1CC2C(C)(C)[C@H](O)CC[C@]2(C)C2CC[C@@]3(C)[C@H](c4ccoc4)OC(=O)C4OC43[C@@]21C` (some centres not stated): the “cell shape (Z-score)” value was 2.33.

For the compound `COc1cc2c(c(OC)c1OC)C[C@H]1COC(=O)[C@@H]1Cc1c-2cc(OC)c(OC)c1OC`, the “cell shape (Z-score)” value was -9.6.

Turning to `Nc1ccccc1NC(=O)c1ccc(CNc2nccc(-c3cccnc3)n2)cc1`, the “cell shape (Z-score)” value was -11.8.

Consider `CC(C)Cn1cnc2c(N)nc3ccccc3c21`, for which the “cell shape (Z-score)” value came to 3.03.

For the compound `C[C@@H](C1=C(CCN(C)C)Cc2ccccc21)c1ccccn1`, the “cell shape (Z-score)” value was determined as 1.35.

`C=CC(=O)Nc1cccc(Sc2nc(Nc3ccc(N4CCN(C)CC4)cc3)ncc2Cl)c1`: the “cell shape (Z-score)” value was 0.842.

For `CNc1cc(NS(=O)(=O)c2ccc(N)cc2)nc(NC)n1`, the “cell shape (Z-score)” value was found to be 3.31.

With `CCOC(=O)[C@H](CCc1ccccc1)N[C@@H](C)C(=O)N1Cc2ccccc2C[C@H]1C(=O)O`, the “cell shape (Z-score)” value worked out at 2.22.

As for `COc1cc(O)c(C(=O)c2c(O)cc(C)cc2O)c(C(=O)O)c1`, the “cell shape (Z-score)” value was 1.14 ± 0.29.

In the case of `CC1(C)CC[C@]2(C(=O)O[C@@H]3O[C@H](CO[C@@H]4O[C@H](CO)[C@@H](O)[C@H](O)[C@H]4O)[C@@H](O)[C@H](O[C@@H]4O[C@H](CO)[C@@H](O)[C@H](O)[C@H]4O)[C@H]3O)CC[C@]3(C)C(=CCC4[C@@]5(C)CC[C@H](O)[C@@](C)(C(=O)O)C5CC[C@]43C)C2C1` (some centres not stated), the “cell shape (Z-score)” value amounted to 1.07.

For the compound `OCC(O)CN1CCN(c2ccccc2)CC1` (configuration not stated), the “cell shape (Z-score)” value is 2.29.

On to `NC(COCc1ccccc1)C(=O)O` (configuration not stated), for which the “cell shape (Z-score)” value turned out to be 1.15.

Turning to `O=Cc1ccccc1O[C@@H]1O[C@H](CO)[C@H](O)[C@@H](O)[C@H]1O`, the “cell shape (Z-score)” value was determined as -0.838.

In the case of `COc1ccc2nc(NC(=O)Nc3ccccc3)sc2c1`, the “cell shape (Z-score)” value was 2.21.

`O=C(CCCN1CCC(O)(c2ccc(Cl)cc2)CC1)c1ccc(F)cc1`: the “cell shape (Z-score)” value is -2.24.

Regarding `O=C(O)Cc1nn(Cc2ccc(Br)cc2F)c(=O)c2ccccc12`, the “cell shape (Z-score)” value is -4.79.

Regarding `COc1ccc2c(C)cc(=O)oc2c1`, the “cell shape (Z-score)” value came to 4.64.

For the compound `COc1cc2c(c(OC)c1OC)CCc1cc(O)c(O)cc1-2`, the “cell shape (Z-score)” value turned out to be -0.208.

For `CCCOc1ccc2[nH]c(NC(=O)OC)nc2c1`, the “cell shape (Z-score)” value was found to be -1.59.

Regarding `CC(=O)OCC(=O)[C@@]1(O)CCC2C3CCC4=CC(=O)CC[C@]4(C)C3C(=O)C[C@@]21C` (some centres not stated), the “cell shape (Z-score)” value is -0.245.

As to `O=c1c(OC2OC(CO)C(O)C(O)C2OC2OC(CO)C(O)C(O)C2O)c(-c2ccc(O)cc2)oc2cc(O)cc(O)c12` (configuration not stated), the “cell shape (Z-score)” value was determined as 0.138 ± 1.7.

For the compound `Cc1cc(C)c(CNC(=O)c2cc(-c3ccc(N4CCNCC4)nc3)cc3c2cnn3C(C)C)c(=O)[nH]1`, the “cell shape (Z-score)” value was 3.48.

`CC(=O)O[C@@H]1CC2C(C)(C)C(=O)CC[C@]2(C)C2CC[C@@]3(C)[C@H](c4ccoc4)OC(=O)C4OC43[C@@]21C` (some centres not stated): the “cell shape (Z-score)” value is -5.48.

With `COc1ccnc(CS(=O)c2nc3cc(OC(F)F)ccc3[nH]2)c1OC` (configuration not stated), the “cell shape (Z-score)” value amounted to -1.46.

Take `COC(=O)Nc1nc2cc(C(=O)C3CC3)ccc2[nH]1`: the “cell shape (Z-score)” value turned out to be -3.64.

On to `CCn1cc(C(=O)O)c(=O)c2cc(F)c(N3CCNCC3)nc21`, for which the “cell shape (Z-score)” value was -1.1.

Consider `O=C1C[C@@H](c2ccc(O)c(O)c2)Oc2cc(O[C@@H]3O[C@H](CO)[C@@H](O)[C@H](O)[C@H]3O)cc(O)c21`, for which the “cell shape (Z-score)” value stood at 0.661 ± 1.8.
